# Counter-ions that a name gives are not always drawn. Values without a mark were called inactive.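 How the source made its calls: active = HIS4 sensitivity z-score above 5 vs DMSO controls; inactive = score 5 or below.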
# System: S. cerevisiae NKY1551 his4x/his4B, sporulating
# Assay: HIS4 meiotic recombination assay sensitivity score (z-score vs DMSO controls); higher = stronger inhibition of sporulation/recombination, active = hit call of the paper
# Description: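 NIH Clinical Collection compounds were added 1:100 from stock (about 100 µM final) to S. cerevisiae. Growth: average doubling time (AvgG) over 24 h of BY4741 (wild-type) or AD1-9 (drug-efflux-pump deficient) in rich media. HIS4: the his4x/his4B heteroallelic recombination reporter strain (SK1) was sporulated 5 h with compound at 30°C, then colony density was read on -his plates after 48 h. Sensitivity score = (compound − mean of 8 DMSO controls)/SD of DMSO controls. Hit cutoffs are >2 for growth and >5 for sporulation.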
row,SMILES,HIS4 meiotic recombination assay sensitivity score
1,"C[C@@H](O)[C@H]1C(=O)N2C(C(=O)O)=C(S[C@@H]3CN[C@H](C(=O)N(C)C)C3)[C@H](C)[C@H]12 [Meropenem] (stock concentration (mM, diluted 1:100): 11.4)",-1.58
2,"Cc1cccc(CCN2CCC(C(=O)c3ccc(NS(C)(=O)=O)cc3)CC2)n1 (stock concentration (mM, diluted 1:100): 9.9)",-3.32
3,"CC(C)(C)NCC(O)c1ccc(O)c(CO)c1 (stereo not given) [Salbutamol sulfate] (stock concentration (mM, diluted 1:100): 9.7)",-0.65
4,"CN1CCCC(n2nc(Cc3ccc(Cl)cc3)c3ccccc3c2=O)CC1 (stereo not given) [Azelastine hydrochloride] (stock concentration (mM, diluted 1:100): 9.1)",10.7 (active)
5,"CN(C/C=C/C#CC(C)(C)C)Cc1cccc2ccccc12 [Terbinafine hydrochloride] (stock concentration (mM, diluted 1:100): 8.9)",-0.72
6,"NC[C@H]1CC[C@H](C(=O)Oc2ccc(CCC(=O)O)cc2)CC1 [Cetraxate hydrochloride] (stock concentration (mM, diluted 1:100): 9)",-0.39
7,"O=[N+]([O-])c1cccc2cn[nH]c12 [7-Nitroindazole] (stock concentration (mM, diluted 1:100): 10)",-1.75
8,"O=C(O[C@@H]1C[C@@H]2C[C@H]3C[C@H](C1)N2CC3=O)c1c[nH]c2ccccc12 [Dolasetron mesylate] (stock concentration (mM, diluted 1:100): 10.4)",-3.34
9,"NC(N)=Nc1nc(CSCC/C(N)=N/S(N)(=O)=O)cs1 [Famotidine] (stock concentration (mM, diluted 1:100): 10)",-0.42
10,"Clc1ccccc1C(c1ccccc1)(c1ccccc1)n1ccnc1 [Clotrimazole] (stock concentration (mM, diluted 1:100): 10)",-0.98
11,"Clc1ccc2c(c1)CCc1cccnc1C2=C1CCNCC1 [Desloratadine] (stock concentration (mM, diluted 1:100): 10)",1.24
12,"CC(=O)O[C@@]12CO[C@@H]1C[C@H](O)[C@@]1(C)C(=O)[C@H](O)C3=C(C)[C@@H](OC(=O)[C@H](O)[C@@H](NC(=O)OC(C)(C)C)c4ccccc4)C[C@@](O)([C@@H](OC(=O)c4ccccc4)[C@H]21)C3(C)C [Docetaxel] (stock concentration (mM, diluted 1:100): 10)",-1.69
13,"CCN1CC(CCN2CCOCC2)C(c2ccccc2)(c2ccccc2)C1=O (stereo not given) [Doxapram hydrochloride] (stock concentration (mM, diluted 1:100): 10.4)",1.8
14,"CCOC(=O)C1=C(C)NC(C)=C(C(=O)OC)C1c1cccc([N+](=O)[O-])c1 (stereo not given) [Nitrendipine] (stock concentration (mM, diluted 1:100): 10)",1.41
15,"CSc1nc2cc(Cl)c(Oc3cccc(Cl)c3Cl)cc2[nH]1 [Triclabendazole] (stock concentration (mM, diluted 1:100): 10)",-1.98
16,"NC1CCN(c2nc3c(cc2F)c(=O)c(C(=O)O)cn3-c2ccc(F)cc2F)C1 (stereo not given) [Tosufloxacin tosylate] (stock concentration (mM, diluted 1:100): 7)",-2.15
17,"COc1ccc2c(c1)c(CC(=O)O)c(C)n2C(=O)c1ccc(Cl)cc1 [Indomethacin] (stock concentration (mM, diluted 1:100): 10.5)",0.4
18,"O=C1[C@H]2CCCC[C@H]2C(=O)N1CCCCN1CCN(c2nsc3ccccc23)CC1 [Perospirone hydrochloride] (stock concentration (mM, diluted 1:100): 9.4)",-2.62
19,"CC1CNc2c(cccc2S(=O)(=O)N[C@@H](CCCNC(=N)N)C(=O)N2CC[C@@H](C)C[C@@H]2C(=O)O)C1 (stereo not given in full) [Argatroban] (stock concentration (mM, diluted 1:100): 10.1)",0.32
20,"CC(=O)Oc1ccccc1C(=O)Nc1ncc([N+](=O)[O-])s1 [Nitazoxanide] (stock concentration (mM, diluted 1:100): 10)",6.54 (active)

row,SMILES,HIS4 meiotic recombination assay sensitivity score
1,"O=C(NCCO[N+](=O)[O-])c1cccnc1 [Nicorandil] (stock concentration (mM, diluted 1:100): 10)",0.03
2,"COC(=O)C1=C(C)NC(C)=C(C(=O)OC2CCCN(Cc3ccccc3)C2)C1c1cccc([N+](=O)[O-])c1 (stereo not given) [Benidipine hydrochloride] (stock concentration (mM, diluted 1:100): 6)",-1.2
3,"COc1cccc2c1C(=O)c1c(O)c3c(c(O)c1C2=O)C[C@@](O)(C(=O)CO)C[C@@H]3O[C@H]1C[C@H](N)[C@@H](O)[C@H](C)O1 [Epirubicin hydrochloride] (stock concentration (mM, diluted 1:100): 9.4)",-1.39
4,"COc1ccc2cc([C@H](C)C(=O)O)ccc2c1 [Naproxen sodium] (stock concentration (mM, diluted 1:100): 10)",-0.09
5,"Cc1nc(=O)c2cc(CN(C)c3ccc(C(=O)N[C@@H](CCC(=O)O)C(=O)O)s3)ccc2[nH]1 [Raltitrexed] (stock concentration (mM, diluted 1:100): 10)",-0.01
6,"CC(C)c1ccc2c(c1)c(SC(C)(C)C)c(CC(C)(C)C(=O)O)n2Cc1ccc(Cl)cc1 [Tocris-1311] (stock concentration (mM, diluted 1:100): 10)",-0.42
7,"O=C(O)CCNC(=O)c1ccc(/N=N/c2ccc(O)c(C(=O)O)c2)cc1 [Balsalazide] (stock concentration (mM, diluted 1:100): 10)",-1.14
8,"CN1CCC(=C2c3ccccc3C=Cc3ccccc32)CC1 [Cyproheptadine hydrochloride] (stock concentration (mM, diluted 1:100): 10)",6.95 (active)
9,"CCOC(=O)c1ncn2c1CN(C)C(=O)c1cc(F)ccc1-2 [Flumazenil] (stock concentration (mM, diluted 1:100): 10)",-0.81
10,"CCC(=O)NS(=O)(=O)c1ccc(-c2c(-c3ccccc3)noc2C)cc1 [Parecoxib] (stock concentration (mM, diluted 1:100): 9.8)",0.05
11,"Nc1ccc(O)c(C(=O)O)c1 [Mesalamine] (stock concentration (mM, diluted 1:100): 10)",-2.13
12,"O=C1CCc2ccc(OCCCCN3CCN(c4cccc(Cl)c4Cl)CC3)cc2N1 [Aripiprazole] (stock concentration (mM, diluted 1:100): 10)",-1.42
13,"Cc1cn([C@H]2C=C[C@@H](CO)O2)c(=O)[nH]c1=O [Stavudine] (stock concentration (mM, diluted 1:100): 10)",-1.75
14,"CCCCN1CCCC1CNC(=O)c1cc(C#N)c2ccccc2c1OC (stereo not given) [Nafadotride] (stock concentration (mM, diluted 1:100): 10)",-0.64
15,"CN1CCN(C2=Nc3cc(F)ccc3Cc3ccccc32)CC1 [Fluperlapine] (stock concentration (mM, diluted 1:100): 10)",-1.76
16,"Cc1c(OCC(F)(F)F)ccnc1C[S+]([O-])c1nc2ccccc2[nH]1 (stereo not given) [Lansoprazole] (stock concentration (mM, diluted 1:100): 10.1)",1.42
17,"CN(C)CCOC(C)(c1ccccc1)c1ccccn1 (stereo not given) [Doxylamine succinate] (stock concentration (mM, diluted 1:100): 10)",1.01
18,"CC1=Nc2ccc(Cl)cc2S(=O)(=O)N1 [Diazoxide] (stock concentration (mM, diluted 1:100): 10)",-1.19
19,"COc1ccc2[nH]c([S+]([O-])Cc3ncc(C)c(OC)c3C)nc2c1 (stereo not given) [Esomeprazole mg] (stock concentration (mM, diluted 1:100): 4.8)",0.32
20,"NC1CCN(c2cccc(Cl)n2)CC1 (stock concentration (mM, diluted 1:100): 10)",2.37

# Reference: the supplement of paper PMC3414501
